The source of these data is PubChem BioAssay (NCI).

This is part of a sample that, as a whole, favours compounds with a hit. Of some 83,000 tested, about 20% had one in any assay.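 Compound tested at a single concentration for 48 hours in 96-well plates; a percent growth value below 10 was scored as active.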 Unmarked numbers belong to inactive results.

The first assay concerns T-47D breast. Put plainly: NCI-60 one-dose screen, 48 h (100 = growth as untreated, 0 = no growth, -100 = all killed). The following applies: 10 µM unless noted.
Turning to `COc1cc(-c2nc(-c3ccccc3)[nH]c2-c2ccnc(NCCCNS(=O)(=O)c3ccc(C)cc3)n2)ccc1F`, the growth is 57.3%.
Take `COc1cc(NC(=O)Nc2cccc(-c3cc(=O)c4c(OC)c(OC)c(OC)cc4o3)c2)cc(OC)c1OC`: the growth was 11.9%.
Same read-out and setting: next, `CC(C)Sc1nc(-c2ccccc2)c(C#N)c(N2CCOCC2)n1`: 68.5%.

A further assay relates to BT-549 breast. Described as above. Particulars: 10 µM unless noted.
Turning to `COc1ccc(C2CC(c3cccc(OCCCCOc4cccc(C5=NN(C(C)=O)C(c6ccc(OC)cc6)C5)c4)c3)=NN2C(C)=O)cc1` (stereo not drawn), the growth is 69.8%.
On the same count and under the same terms, in the case of `O=C(CSc1nc2ccccc2c(=O)n1-c1ccccc1)Nc1ccc(S(=O)(=O)Nc2nccs2)cc1` it was 45.2%; in that of `COC(=O)c1ccc(NC2=C(Cl)C(=O)C(C)=C(C)C2=O)cc1`, 77.5%; in that of `O=S(=O)(Oc1ccc(-c2cn3ccoc3n2)cc1)c1cccc(C(F)(F)F)c1`, 98.8%.
Same read-out and setting: next, `O=C(Nc1ccc(N2CCOCC2)cc1)Nc1ccc2c(ccn2C(=O)c2cccc(F)c2)c1`: 71.7%; `CCc1cc(OC(=O)N2CCN(CCC(C)(COC(C)(C)C)COC(C)(C)C)CC2)ccc1Nc1cc(-c2ccc(-n3cccn3)cc2)[nH]n1`: 108%; `COC(=O)CNC(=O)c1cccc(-c2cc(=O)c3c(OC)c(OC)c(OC)cc3o2)c1`: 102%.
On the same count and under the same terms, next, `Cc1csc(/N=C(N)/N=C(\N)c2cccs2)n1`: 134%; `C#Cc1nc(C(=O)NCCCCCCC(=O)NO)cs1`: 50.3%.
With `COC(=O)c1ccc(NC2=C(Cl)C(=O)c3nc(C)ccc3C2=O)cc1`, the growth is 99%.
